Inconclusive results are not listed. A call without a number means that no potency is given here. Active and inactive are the calls of the source. The call rests on the fitted dose curve; in most records, active means well fitted activation curve with a large enough effect in the repeat runs; inconclusive means weak or mixed curves; inactive means flat fitted curve, though single readings scatter.
Experiment: qHTS assay for small molecule agonists of the antioxidant response element (ARE) signaling pathway measured by Nrf2-dependant transcriptional activity (AID 720636);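 on activation: HepG2 cells with an ARE-driven luciferase reporter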
Settings: ARE-luc HepG2, Nrf2 luciferase reporter, 16 h; series mostly up to 92.4 µM
Method in brief: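 HepG2 ARE-luc reporter line, 1% dialyzed FBS; 6 hr attachment at 37 C, compound pinned in, 16 hr at 37 C/5% CO2; ONE-Glo, 30 min RT, luminescence read.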
Potency means the concentration at half of the fitted maximal effect.

| SMILES | Potency |
| --- | --- |
| Fc1ccc(Oc2ccnc3cc(Cl)cc(Cl)c23)cc1 | 34.4 µM (active) |
| COC(=O)N(OC)c1ccccc1COc1ccn(-c2ccc(Cl)cc2)n1 | inactive |
| CC[C@H]1CCCC(O[C@H]2CC[C@H](N(C)C)[C@@H](C)O2)[C@@H](C)C(=O)C2=C[C@@H]3[C@@H](C=C[C@@H]4C[C@@H](O[C@@H]5O[C@@H](C)[C@H](OC)[C@@H](OC)[C@H]5OC)C[C@@H]34)[C@@H]2CC(=O)O1 (some centres undefined) | inactive |
| O=C(O)[C@@H]1[C@H](C(=O)O)[C@@]2(Cl)C(Cl)=C(Cl)[C@]1(Cl)C2(Cl)Cl | inactive |
| CCCCCCCCCCCCN(C)C | inactive |
| CCOP(=S)(OCC)SCn1nnc2ccccc2c1=O | inactive |
| CSC1=N[C@@](C)(c2ccccc2)C(=O)N1Nc1ccccc1 | inactive |
| CCC[CH2][Sn]([Cl])([Cl])[CH2]CCC | inactive |
| CC(C)(C)c1ccc(CSc2cnn(C(C)(C)C)c(=O)c2Cl)cc1 | inactive |
| CC(c1ccc(O)cc1)(c1ccc(O)cc1)c1ccc(O)cc1 | inactive |
| CC(C)N(C(=O)SCC(Cl)=C(Cl)Cl)C(C)C | inactive |
| CCC[CH2][Sn]1([CH2]CCC)[O]C(=O)C=CC(=O)[O]1 | 13.7 µM (active) |
| CCC(C)c1cc([N+](=O)[O-])cc([N+](=O)[O-])c1O (centres undefined) | inactive |
| O=P(Oc1ccccc1)(Oc1ccccc1)Oc1ccccc1 | inactive |
